According to PubChem BioAssay AID1159580 (chemical genetic matrix, 2015):
The whole screen tested about 5,500 compounds, of which about 2,000 (36%) were called active. Inconclusive results (about 18%) are left out. Cut-off read from the data, not from the text of the source: active = normalized growth mostly below about 0.91 (no sharp cut-off); inconclusive = no clear call, values can overlap the other calls; inactive = mostly above about 0.92. The list shows a part of the results.

Assay: chemical genetic growth profiling, strain panel (AID 1159580);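 note: tested at 20 µM; growth read once vehicle control cultures reached saturation at 30 °C; 1 = growth at the plate median or of vehicle wells; lower values mean less growth of the strain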
Details: growth OD

Measured: normalized growth

COc1cc(OC)c2c(=O)c(O)c(-c3ccc(OC)c(OC)c3)oc2c1
active: S. cerevisiae deletion strains, locus YKL009W, strain mrt4, hits give low values 1.45 [resistant] | S. cerevisiae deletion strains, locus YKL190W, strain CNB1, hits give low values 0.202 | S. cerevisiae deletion strains, locus YKR001C, strain vps1, hits give low values 0.738 | S. cerevisiae deletion strains, locus YLR027C, strain aat2, hits give low values 0.92 | S. cerevisiae deletion strains, locus YLR039C, strain RIC1, hits give low values 0.227 | S. cerevisiae deletion strains, locus YLR058C, strain SHM2, hits give low values 0.295 | S. cerevisiae deletion strains, locus YLR221C, strain rsa3, hits give low values 0.865 | S. cerevisiae deletion strains, locus YLR262C, strain YPT6 (second series), hits give low values 0.655 | S. cerevisiae deletion strains, locus YLR262C, strain YPT6, hits give low values 0.374 | S. cerevisiae deletion strains, locus YLR268W, strain sec22, hits give low values 0.558 | S. cerevisiae deletion strains, locus YLR320W, strain mms22, hits give low values 0.853 | S. cerevisiae deletion strains, locus YLR342W, strain FKS1 (second series), hits give low values 0.341 | S. cerevisiae deletion strains, locus YLR342W, strain FKS1, hits give low values 0.875 | S. cerevisiae deletion strains, locus YLR357W, strain rsc2, hits give low values 0.705 | S. cerevisiae deletion strains, locus YLR371W, strain rom2, hits give low values 0.645 | S. cerevisiae deletion strains, locus YLR418C, strain cdc73, hits give low values 0.559 | S. cerevisiae deletion strains, locus YML016C, strain PPZ1, hits give low values 0.155 | S. cerevisiae deletion strains, locus YML124C, strain tub3, hits give low values 0.845 | S. cerevisiae deletion strains, locus YMR058W, strain fet3, hits give low values 0.35 | S. cerevisiae deletion strains, locus YMR205C, strain PFK2, hits give low values 0.696 | S. cerevisiae deletion strains, locus YMR223W, strain ubp8, hits give low values 0.759 | S. cerevisiae deletion strains, locus YMR307W, strain GAS1, hits give low values 0.381 | S. cerevisiae deletion strains, locus YNL067W, strain RPL9B, hits give low values 0.438 | S. cerevisiae deletion strains, locus YNL153C, strain GIM3, hits give low values 0.446 | S. cerevisiae deletion strains, locus YNL209W, strain ssb2, hits give low values 0.572 | S. cerevisiae deletion strains, locus YNL233W, strain BNI4, hits give low values 0.601 | S. cerevisiae deletion strains, locus YNL307C, strain MCK1, hits give low values 0.893 | S. cerevisiae deletion strains, locus YNR052C, strain pop2, hits give low values 0.761 | S. cerevisiae deletion strains, locus YOL147C, strain pex11, hits give low values 0.813 | S. cerevisiae deletion strains, locus YOR061W, strain CKA2, hits give low values 0.285 | S. cerevisiae deletion strains, locus YOR069W, strain VPS5, hits give low values 0.458 | S. cerevisiae deletion strains, locus YOR083W, strain WHI5, hits give low values 0.884 | S. cerevisiae deletion strains, locus YOR106W, strain vam3, hits give low values 0.616 | S. cerevisiae deletion strains, locus YOR136W, strain idh2, hits give low values 0.871 | S. cerevisiae deletion strains, locus YOR144C, strain elg1, hits give low values 0.788 | S. cerevisiae deletion strains, locus YOR184W, strain ser1, hits give low values 0.683 | S. cerevisiae deletion strains, locus YOR270C, strain vph1, hits give low values 0.716 | S. cerevisiae deletion strains, locus YOR290C, strain snf2, hits give low values 0.817 | S. cerevisiae deletion strains, locus YPL051W, strain arl3, hits give low values 0.763 | S. cerevisiae deletion strains, locus YPL106C, strain sse1, hits give low values 0.784 | S. cerevisiae deletion strains, locus YPL240C, strain hsp82, hits give low values 0.92 | S. cerevisiae deletion strains, locus YPL241C, strain CIN2, hits give low values 0.506 | S. cerevisiae deletion strains, locus YPR163C, strain tif3, hits give low values 0.838 | S. cerevisiae deletion strains, locus YPR167C, strain met16, hits give low values 0.78 | S. cerevisiae deletion strains, strain wtn01, hits give low values 0.66 | S. cerevisiae strains, strain wild type, hits give low values 0.102
inactive: S. cerevisiae deletion strains, locus YKL068W, hits give low values 0.994 | S. cerevisiae deletion strains, locus YKL085W, strain MDH1 (second series), hits give low values 1.05 | S. cerevisiae deletion strains, locus YKL085W, strain MDH1, hits give low values 1.05 | S. cerevisiae deletion strains, locus YKL160W, strain elf1, hits give low values 0.922 | S. cerevisiae deletion strains, locus YKR026C, strain gcn3, hits give low values 0.959 | S. cerevisiae deletion strains, locus YKR091W, strain srl3, hits give low values 0.953 | S. cerevisiae deletion strains, locus YLL001W, strain dnm1, hits give low values 0.906 | S. cerevisiae deletion strains, locus YLL026W, hits give low values 0.972 | S. cerevisiae deletion strains, locus YLL041C, strain sdh2, hits give low values 0.933 | S. cerevisiae deletion strains, locus YLR102C, strain apc9, hits give low values 0.929 | S. cerevisiae deletion strains, locus YLR113W, strain HOG1, hits give low values 0.944 | S. cerevisiae deletion strains, locus YLR258W, strain gsy2, hits give low values 0.917 | S. cerevisiae deletion strains, locus YLR370C, strain arc18, hits give low values 0.967 | S. cerevisiae deletion strains, locus YLR384C, strain iki3, hits give low values 0.942 | S. cerevisiae deletion strains, locus YML032C, strain rad52, hits give low values 0.91 | S. cerevisiae deletion strains, locus YML120C, strain ndi1, hits give low values 0.948 | S. cerevisiae deletion strains, locus YMR078C, strain ctf18, hits give low values 0.957 | S. cerevisiae deletion strains, locus YMR125W, strain sto1, hits give low values 0.982 | S. cerevisiae deletion strains, locus YMR129W, hits give low values 0.954 | S. cerevisiae deletion strains, locus YMR231W, strain pep5, hits give low values 0.973 | S. cerevisiae deletion strains, locus YNL071W, strain lat1, hits give low values 0.975 | S. cerevisiae deletion strains, locus YNL183C, strain NPR1, hits give low values 0.941 | S. cerevisiae deletion strains, locus YNL248C, strain rpa49, hits give low values 0.951 | S. cerevisiae deletion strains, locus YNL250W, strain rad50, hits give low values 1.01 | S. cerevisiae deletion strains, locus YNL271C, strain bni1, hits give low values 0.922 | S. cerevisiae deletion strains, locus YNL298W, strain CLA4, hits give low values 0.975 | S. cerevisiae deletion strains, locus YNL322C, strain KRE1 (second series), hits give low values 0.961 | S. cerevisiae deletion strains, locus YNR049C, strain mso1, hits give low values 0.968 | S. cerevisiae deletion strains, locus YOL012C, strain htz1 0.232 | S. cerevisiae deletion strains, locus YOR001W, strain rrp6, hits give low values 0.922 | S. cerevisiae deletion strains, locus YOR070C, strain gyp1, hits give low values 0.968 | S. cerevisiae deletion strains, locus YOR080W, strain dia2, hits give low values 0.942 | S. cerevisiae deletion strains, locus YOR231W, strain MKK1, hits give low values 0.991 | S. cerevisiae deletion strains, locus YOR265W, strain rbl2, hits give low values 0.94 | S. cerevisiae deletion strains, locus YOR316C, strain cot1, hits give low values 0.938 | S. cerevisiae deletion strains, locus YPL078C, strain atp4, hits give low values 0.958 | S. cerevisiae deletion strains, locus YPL256C, strain CLN2, hits give low values 0.969 | S. cerevisiae deletion strains, locus YPR119W, strain clb2, hits give low values 0.97 | S. cerevisiae deletion strains, locus YPR141C, strain kar3, hits give low values 0.996
